Results published in PubChem BioAssay (Tox21).
Values joined by “and” are separate entries in the source; they are usually repeats but may differ in a detail not shown here. Equal values may be shown once. Records with an inconclusive call do not appear. Some structures have more than one record in an assay (separate samples or runs), and their calls can disagree. Active and inactive are the calls of the source. Unless noted, calls come from the whole dose curve; as a rule, active = well fitted curve in the direction sought with a large enough effect in the repeat runs; inconclusive = weak or mixed curves; inactive = no such curve, though single readings can be large; an effect the other way counts as inactive or inconclusive.

How the values were obtained:
[1] = qHTS assay to identify small molecule agonists of the estrogen receptor alpha (ER-alpha) signaling pathway in the presence of an antagonist - cell viability counter screen (AID 1259386);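 note: cells exposed to compounds for 22 h at 37 °C before the viability read; nearly all actives have a fitted effect of over 30% in size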; note: potency is the fitted concentration of half-maximal effect
How it was run: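 VM7Luc4E2 cells (endogenous full-length ER-alpha, 4×ERE-luciferase) were held 5 days in phenol red-free medium with 10% charcoal-stripped FBS, plated, then given 10.0nM ICI-182,780 and compounds at 15 concentrations for 22hr at 37C; viability read by CellTiter-Fluor fluorescence.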

[2] = molecular target: Progesterone receptor (Homo sapiens) (UniProt P06401); assay: qHTS assay to identify small molecule agonists of the progesterone receptor (PR) signaling pathway (AID 1346784; calls by dose curve; note: nearly all actives have a fitted effect of over 30% in size; note: potency is the fitted concentration of half-maximal effect)
Sequence of Progesterone receptor (Homo sapiens) (P06401 whole entry, looked up): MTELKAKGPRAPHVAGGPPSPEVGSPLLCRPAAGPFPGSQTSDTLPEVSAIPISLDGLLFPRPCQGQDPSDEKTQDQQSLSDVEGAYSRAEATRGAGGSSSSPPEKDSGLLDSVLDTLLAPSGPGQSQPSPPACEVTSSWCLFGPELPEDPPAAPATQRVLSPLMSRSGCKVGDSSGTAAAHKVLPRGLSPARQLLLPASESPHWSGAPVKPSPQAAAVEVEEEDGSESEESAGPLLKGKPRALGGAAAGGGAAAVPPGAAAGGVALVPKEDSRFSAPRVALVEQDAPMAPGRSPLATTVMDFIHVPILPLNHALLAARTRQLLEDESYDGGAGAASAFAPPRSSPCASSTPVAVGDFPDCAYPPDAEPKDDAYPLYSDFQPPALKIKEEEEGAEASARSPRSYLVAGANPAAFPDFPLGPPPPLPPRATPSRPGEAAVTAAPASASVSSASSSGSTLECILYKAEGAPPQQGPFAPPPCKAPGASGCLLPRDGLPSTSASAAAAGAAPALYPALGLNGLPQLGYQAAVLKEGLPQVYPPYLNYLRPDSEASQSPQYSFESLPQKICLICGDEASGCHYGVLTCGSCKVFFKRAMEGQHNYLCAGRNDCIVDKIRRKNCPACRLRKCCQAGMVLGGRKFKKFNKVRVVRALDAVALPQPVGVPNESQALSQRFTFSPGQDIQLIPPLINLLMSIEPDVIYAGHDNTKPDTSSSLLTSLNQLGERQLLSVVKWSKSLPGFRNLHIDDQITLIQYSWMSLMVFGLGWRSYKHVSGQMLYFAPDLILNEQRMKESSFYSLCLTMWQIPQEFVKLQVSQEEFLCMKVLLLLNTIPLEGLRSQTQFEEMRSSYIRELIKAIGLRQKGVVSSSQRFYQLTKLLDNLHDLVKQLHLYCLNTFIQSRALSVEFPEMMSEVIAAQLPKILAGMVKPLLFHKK
How it was run: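 PR-UAS-bla HEK 293T cells carrying a UAS-driven beta-lactamase reporter were seeded in medium with 2% charcoal-stripped FBS, preincubated 6 hr at 37C, then exposed to compounds in DMSO for 16 hr; agonism was read by LiveBLAzer B/G FRET fluorescence.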

[3] = molecular target: Progesterone receptor (Homo sapiens) (UniProt P06401); assay: qHTS assay to identify small molecule antagonists of the progesterone receptor (PR) signaling pathway (AID 1346795; active = well fitted inhibition curve with a large enough effect in the signal ratio in the repeat runs, not every such curve was filed as active; the % refers to the signal ratio; note: potency is the fitted concentration of half-maximal effect)
How it was run: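 PR-UAS-bla HEK293T cells carrying a UAS-driven beta-lactamase reporter were plated in medium with 2% charcoal-stripped FBS and rested 6 hr at 37C. Compounds were added with 1 nM R5020 (final) for 16 hr, then FRET substrate loaded 2 hr at room temperature.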

[4] = qHTS assay to identify small molecule antagonists of the progesterone receptor (PR) signaling pathway - cell viability counter screen (AID 1346798); note: series mostly up to about 92 µM; nearly all actives have a fitted effect of over 50% in size
How it was run: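 PR-UAS-bla HEK293T cells in medium with 2% charcoal-stripped FBS were treated with compounds plus R5020 for 16 hr at 37C. Cell viability was then read by CellTiter-Glo luminescence after 30 min at room temperature in the same wells.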

[5] = qHTS assay to identify small molecule agonists of the progesterone receptor (PR) signaling pathway - cell viability counter screen (AID 1346799; calls by dose curve; note: nearly all actives have a fitted effect of over 45% in size)
How it was run: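 PR-UAS-bla HEK293T cells, 3,000 per well in medium with 2% charcoal-stripped FBS, were preincubated 6 hr at 37C, then exposed to compounds for 16 hr; viability was read as CellTiter-Glo luminescence after 30 min at room temperature.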

[6] = qHTS assay to identify small molecule antagonists of the TGF-beta/Smad signaling pathway - cell viability counter screen (AID 1346824); note: nearly all actives have a fitted effect of over 50% in size
How it was run: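 SBE-bla HEK 293T cells were plated overnight at 37 C, then given compounds in DMSO plus TGF-beta1 (added as 0.25 ng/mL solution) for 5 hr. After the bla read, CellTiter-Glo was added to the same wells and luminescence read after 30 min at room temperature.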

[7] = qHTS assay to identify small molecule agonists of the TGF-beta/Smad signaling pathway - cell viability counter screen (AID 1346829); note: top concentration of the series differs between compounds; nearly all actives have a fitted effect of over 45% in size
How it was run: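 Compound-treated SBE-bla HEK 293T cells (5 hr, 37 C) were assessed for viability with CellTiter-Glo in parallel with the reporter read.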

[8] = qHTS assay to identify small molecule agonists of the TGF-beta/Smad signaling pathway (AID 1346859; active = well fitted activation curve with a large enough effect in the signal ratio in the repeat runs, not every such curve was filed as active; the % refers to the signal ratio; note: series mostly up to about 77 µM)
How it was run: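 HEK 293T cells stably carrying a beta-lactamase reporter driven by the Smad binding element were seeded overnight, exposed to DMSO-dissolved compounds for 5 hr at 37 C, 5% CO2, then loaded with FRET substrate for 2 hr at room temperature.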

[9] = molecular target: Thyrotropin-releasing hormone receptor (Homo sapiens) (UniProt P34981); assay: qHTS assay to identify small molecule antagonists of the thyrotropin-releasing hormone receptor (TRHR) signaling pathway (AID 1346877; active = well fitted inhibition curve with a large enough effect in the repeat runs, not every such curve was filed as active; note: series mostly up to about 51 µM)
Sequence of Thyrotropin-releasing hormone receptor (Homo sapiens) (P34981 whole entry, looked up): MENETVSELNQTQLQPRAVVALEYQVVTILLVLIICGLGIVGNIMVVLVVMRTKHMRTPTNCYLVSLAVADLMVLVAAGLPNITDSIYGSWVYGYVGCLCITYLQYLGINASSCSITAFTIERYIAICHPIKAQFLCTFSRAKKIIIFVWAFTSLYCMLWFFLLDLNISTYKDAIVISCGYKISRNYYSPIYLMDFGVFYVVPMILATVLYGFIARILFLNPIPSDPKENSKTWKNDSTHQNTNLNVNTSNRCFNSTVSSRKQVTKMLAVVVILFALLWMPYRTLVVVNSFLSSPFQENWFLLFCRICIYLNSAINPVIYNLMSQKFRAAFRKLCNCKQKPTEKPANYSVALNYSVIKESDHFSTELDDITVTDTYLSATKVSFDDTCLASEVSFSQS
How it was run: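 TRHR-expressing HEK293 cells were seeded, cultured 18 h at 37 °C, then loaded with calcium dye for 2 h. Compounds were pre-incubated 5 min at room temperature before 1 nM TRH (final) was added, and kinetic fluorescence was recorded for 3 min.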

[10] = molecular target: Thyrotropin-releasing hormone receptor (Homo sapiens) (UniProt P34981); assay: qHTS assay to identify small molecule agonists of the thyrotropin-releasing hormone receptor (TRHR) signaling pathway (AID 1346891; calls by dose curve; note: series mostly up to about 58 µM)
How it was run: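 TRHR-expressing HEK293 cells were plated 18 h at 37 °C/5% CO2, loaded with calcium dye 2 h at 37 °C, then given compound in DMSO; fluorescence was read kinetically for 3 min at 1 s intervals.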

[11] = Human pregnane X receptor (PXR) small molecule agonists, qHTS cell viability counter screen (AID 1346977); note: nearly all actives have a fitted effect of over 50% in size; note: potency is the fitted concentration of half-maximal effect
How it was run: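 PXR-Luc HepG2 cells in medium with 5% charcoal-stripped FBS were pre-incubated 5hr, then exposed to compounds for 24hr at 37C. Viability was read in the same wells by CellTiter-Fluor fluorescence, reagent added after 23hr with a 1hr incubation.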

[12] = Caspase-3/7 induction in CHO-K1 cells by small molecules, qHTS cell viability counter screen (AID 1346979); note: nearly all actives have a fitted effect of over 35% in size; note: potency is the fitted concentration of half-maximal effect
How it was run: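 Wild-type CHO-K1 cells were seeded at 1,500 per well, rested 5hr at 37 C, then exposed to compounds in DMSO. After 16hr, CellTiter-Fluor reagent was added and fluorescence read 1hr later as the viability measure.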

[13] = Caspase-3/7 induction in CHO-K1 cells by small molecules, qHTS assay (AID 1346980); note: nearly all actives have a fitted effect of over 15% in size
How it was run: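 Wild-type cells were seeded at 1,500 per well and settled 5 hr at 37 C, 5% CO2, then exposed to DMSO-dissolved compounds for 17 hr. Caspase-Glo 3/7 reagent was added, and luminescence was read after 30min at room temperature.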

[14] = Caspase-3/7 induction in HepG2 cells by small molecules, qHTS cell viability counter screen (AID 1346981); note: nearly all actives have a fitted effect of over 30% in size; note: potency is the fitted concentration of half-maximal effect
How it was run: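 Wild-type HepG2 cells (2,000/well) were allowed to settle for 5 hr at 37 C, 5% CO2, then dosed with compounds in DMSO by pin transfer. After 16 hr at 37 C, CellTiter-Fluor was added and fluorescence read 1 hr later.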

[15] = molecular target: Nuclear receptor subfamily 1 group I member 2 (Homo sapiens) (UniProt O75469); assay: Human pregnane X receptor (PXR) small molecule agonists, qHTS assay (AID 1346982); note: nearly all actives have a fitted effect of over 35% in size; note: potency is the fitted concentration of half-maximal effect
Sequence of Nuclear receptor subfamily 1 group I member 2 (Homo sapiens) (O75469 whole entry, looked up): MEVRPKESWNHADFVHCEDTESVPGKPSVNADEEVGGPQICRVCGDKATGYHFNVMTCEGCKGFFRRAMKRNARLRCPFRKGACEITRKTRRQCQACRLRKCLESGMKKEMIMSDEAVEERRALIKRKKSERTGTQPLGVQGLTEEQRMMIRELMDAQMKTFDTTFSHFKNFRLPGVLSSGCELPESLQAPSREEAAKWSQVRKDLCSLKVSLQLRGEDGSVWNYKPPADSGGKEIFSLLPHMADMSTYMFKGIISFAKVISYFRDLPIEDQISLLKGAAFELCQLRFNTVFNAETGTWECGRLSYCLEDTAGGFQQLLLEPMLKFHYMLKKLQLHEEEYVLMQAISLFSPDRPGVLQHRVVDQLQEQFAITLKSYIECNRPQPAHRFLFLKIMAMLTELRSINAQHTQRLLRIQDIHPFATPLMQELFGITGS
How it was run: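 PXR-Luc HepG2 cells (CYP3A4 promoter-driven luciferase) were seeded in medium with 5% charcoal-stripped FBS, left 5 hr at 37 C, then exposed to compounds in DMSO for 24 hr. Luminescence was read after ONE-Glo addition.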

[16] = molecular target: Nuclear receptor subfamily 1 group I member 2 (Rattus norvegicus) (UniProt Q9R1A7); assay: Rat pregnane X receptor (rPXR) activation by small molecules, qHTS assay (AID 1346983); conditions: rPXR luciferase reporter cells, One-Glo luminescence, 24 h; max activation: stronger effect = higher value; note: nearly all actives have a fitted effect of over 20% in size
Sequence of Nuclear receptor subfamily 1 group I member 2 (Rattus norvegicus) (Q9R1A7 whole entry, looked up): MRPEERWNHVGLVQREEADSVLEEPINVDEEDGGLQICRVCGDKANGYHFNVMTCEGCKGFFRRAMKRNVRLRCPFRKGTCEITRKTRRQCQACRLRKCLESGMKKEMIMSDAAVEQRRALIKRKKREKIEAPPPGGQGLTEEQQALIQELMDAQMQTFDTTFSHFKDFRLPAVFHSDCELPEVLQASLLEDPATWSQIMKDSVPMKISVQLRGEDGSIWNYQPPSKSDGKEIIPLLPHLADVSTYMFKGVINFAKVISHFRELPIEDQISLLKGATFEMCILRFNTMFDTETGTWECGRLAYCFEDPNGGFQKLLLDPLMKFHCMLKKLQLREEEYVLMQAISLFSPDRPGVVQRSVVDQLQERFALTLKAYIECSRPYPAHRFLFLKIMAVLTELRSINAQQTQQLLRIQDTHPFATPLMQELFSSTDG
How it was run: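 Cell-based rPXR luciferase reporter assay, 2,000 cells per well, rested 5hr at 37 C before compound addition in DMSO, then 24 hr at 37 C. One-Glo reagent was added and luminescence read after 30 min at room temperature.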

[17] = Caspase-3/7 induction in HepG2 cells by small molecules, qHTS assay (AID 1346978); note: nearly all actives have a fitted effect of over 15% in size
How it was run: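 Wild-type HepG2 cells (2,000/well) were settled 5 h at 37 C, 5% CO2, then exposed to compounds in DMSO for 17 h. Caspase-3/7 activity was read by luminescence 30 min after adding Caspase-Glo 3/7 reagent at room temperature.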

[18] = molecular target: Cytochrome P450 2D6 (Homo sapiens) (UniProt P10635); assay: Cytochrome P450 Family 2 Subfamily D Member 6 (CYP2D6) small molecule antagonists: luciferase reporter qHTS assay (AID 1671196); note: nearly all actives have a fitted effect of over 50% in size; note: potency is the fitted concentration of half-maximal effect
Sequence of Cytochrome P450 2D6 (Homo sapiens) (P10635 whole entry, looked up): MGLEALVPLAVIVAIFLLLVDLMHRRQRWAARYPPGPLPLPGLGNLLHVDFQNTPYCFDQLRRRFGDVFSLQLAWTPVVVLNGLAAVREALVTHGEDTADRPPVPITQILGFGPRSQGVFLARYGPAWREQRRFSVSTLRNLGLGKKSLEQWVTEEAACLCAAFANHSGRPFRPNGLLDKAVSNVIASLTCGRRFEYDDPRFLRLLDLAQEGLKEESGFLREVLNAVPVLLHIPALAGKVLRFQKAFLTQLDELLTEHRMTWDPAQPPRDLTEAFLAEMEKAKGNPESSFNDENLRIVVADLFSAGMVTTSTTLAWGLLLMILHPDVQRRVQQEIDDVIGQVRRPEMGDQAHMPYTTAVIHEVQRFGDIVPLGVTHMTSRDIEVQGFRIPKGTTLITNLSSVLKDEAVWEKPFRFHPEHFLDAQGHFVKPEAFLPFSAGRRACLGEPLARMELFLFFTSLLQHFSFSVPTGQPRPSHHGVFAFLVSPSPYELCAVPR
How it was run: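 CYP2D6 enzyme–substrate mix was held with compound for 10 min at room temperature, then NADPH regeneration solution was added and the reaction ran 1 h at room temperature. Luciferin product was detected by luminescence after 20 min with detection reagent.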

[19] = molecular target: Nuclear receptor subfamily 1 group I member 2 (Homo sapiens) (UniProt O75469); assay: CYP3A4 induction through human pregnane X receptor (PXR) by small molecules, qHTS assay (AID 1346984); note: nearly all actives have a fitted effect of over 40% in size
How it was run: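 DPX-2 cells (HepG2 co-transfected with PXR and CYP3A4 promoter-luciferase) treated with compounds 24 h at 37C; luciferin-IPA CYP3A4 substrate 3uM final added for 3 h, then One-Glo; luminescence read. qHTS format.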

[20] = molecular target: Nuclear receptor subfamily 1 group I member 2 (Homo sapiens) (UniProt O75469); assay: Human pregnane X receptor (PXR) activation by small molecules, qHTS assay (AID 1346985); note: nearly all actives have a fitted effect of over 40% in size
How it was run: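 DPX-2 cells (HepG2 co-transfected with a PXR response element and a CYP3A4-promoter luciferase construct) were seeded at 2,000 per well, rested 5 hr at 37C, then exposed to DMSO-dissolved compounds for 24 hr. Activation was read as luciferase luminescence.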
% is set by controls: 0 for no effect and ±100 for the full control effect.

Nc1ccc(O)c(N)c1
inactive: Potency [2] | Potency [3] | Potency [4] | Potency [5] | Potency [6] | Potency [7] | outcome [8] | Potency [9] | Potency [10] | Potency [13] | Potency [15]
active: Potency [1] 60.7 µM and 54.5 µM | Potency [11] 44.7 µM | Potency [12] 60.7 µM and 30.6 µM | Potency [14] 54.1 µM and 48.6 µM

C=C[C@H]1CN2CC[C@H]1C[C@H]2[C@H](O)c1ccnc2ccc(OC)cc12
active: Potency [11] 30.6 µM
inactive: Potency [1] | Potency [2] | Potency [3] | Potency [4] | Potency [5] | Potency [7] | outcome [8] | Potency [9] | Potency [12] | Potency [13] | Potency [14] | max activation [16] -0.698%

C1COCCN1
inactive: Potency [1] | Potency [2] | Potency [3] | Potency [4] | Potency [5] | Potency [6] | Potency [7] | outcome [8] | Potency [11] | Potency [17] | Potency [12] | Potency [13] | Potency [14] | Potency [15] | Potency [18]

Clc1ccc(Sc2cc(Cl)c(Cl)cc2Cl)cc1
59.5 µM (active) and inactive: Potency [15]
inactive: Potency [1] | Potency [2] | Potency [4] | Potency [6] | Potency [7] | outcome [8] | Potency [9] | Potency [10] | Potency [11] | Potency [17] | Potency [12] | Potency [13] | Potency [14] | Potency [18]
active: Potency [3] 24.3 µM

O=S1(=O)CCCO1
inactive: Potency [1] | Potency [2] | Potency [3] | Potency [4] | Potency [5] | Potency [6] | Potency [7] | outcome [8] | Potency [17] | Potency [12] | Potency [13] | Potency [15] | Potency [18]

CCCCCC1C(=O)CCC1CC(=O)OC (centres undefined)
inactive: Potency [1] | Potency [2] | Potency [3] | Potency [4] | Potency [5] | Potency [6] | Potency [7] | outcome [8] | Potency [10] | Potency [11] | Potency [17] | Potency [12] | Potency [13] | Potency [14] | Potency [15] | Potency [18]

CC(=O)[C@@]1(O)CC[C@H]2[C@@H]3C[C@H](C)C4=CC(=O)C=C[C@]4(C)[C@@]3(F)[C@@H](O)C[C@@]21C
active: Potency [2] 61.1 nM and 168 nM | Potency [15] 15.4 µM
inactive: Potency [1] | Potency [3] | Potency [4] | Potency [5] | Potency [6] | Potency [7] | outcome [8] | Potency [9] | Potency [10] | Potency [11] | Potency [17] | Potency [12] | Potency [13] | Potency [19] | Potency [20]

COc1ccc2nc(N)sc2c1
inactive: Potency [1] | Potency [2] | Potency [3] | Potency [4] | Potency [5] | Potency [6] | Potency [7] | outcome [8] | Potency [11] | Potency [17] | Potency [12] | Potency [13]
active: Potency [15] 48.6 µM and 21.7 µM | Potency [18] 10 µM and 63.3 µM
